# Screens deposited in PubChem BioAssay by The Scripps Research Institute Molecular Screening Center.
# GPR151 activ: human GPR151 activation; Q8TDV0; PathHunter beta-arrestin GPR151 cells, luminescence; activation, % at 11.2 µM; 1% of 650,000 active; AID 1508602; in the data active = activation above about 4.9%;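 also: 0% = median of compound wells and 100% = cells with positive control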
# Target sequence (Q8TDV0 whole entry, looked up): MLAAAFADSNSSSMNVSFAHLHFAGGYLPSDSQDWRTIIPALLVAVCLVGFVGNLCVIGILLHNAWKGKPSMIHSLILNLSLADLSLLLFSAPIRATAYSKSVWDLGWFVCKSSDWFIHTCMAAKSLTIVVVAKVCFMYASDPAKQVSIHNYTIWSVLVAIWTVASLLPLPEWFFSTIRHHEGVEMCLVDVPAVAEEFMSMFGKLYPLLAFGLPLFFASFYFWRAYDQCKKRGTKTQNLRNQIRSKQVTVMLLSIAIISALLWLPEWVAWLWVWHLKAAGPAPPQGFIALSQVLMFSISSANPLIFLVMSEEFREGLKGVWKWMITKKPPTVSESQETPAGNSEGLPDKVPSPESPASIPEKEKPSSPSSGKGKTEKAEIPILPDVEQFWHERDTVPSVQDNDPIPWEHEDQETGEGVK
# MITF inh: blocks human microphthalmia-associated transcription factor. O75030. AID 1259374. inhibition, % at 2.6 µM. AlphaScreen MITF homodimerization, bead proximity signal. 0.91% of 650,000 active; in the data active = inhibition above about 50%;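 also: 0% = vehicle wells with protein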
# TEAD-YAP inh: TEAD-YAP interaction inhibition | HEK-TIYL cells, TEAD-Gal4/YAP UAS-luciferase luminescence | inhibition, % at 9.12 µM | 1.4% of 640,000 active | AID 1259422; in the data active = inhibition above about 32%;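 also: 0% = median of test compound wells and 100% = reference inhibitor wells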
# FBW7 act: human FBW7 E3 ligase activation, primary screen. Q969H0. AlphaScreen FBW7–phospho-cyclin E peptide binding, activator screen. normalized activity (activation), % at 26.1 µM. 0.13% of 650,000 active. AID 1259310; in the data active = normalized activity above about 1.9%;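 also: purified mutant Fbw7 with reduced substrate affinity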
# An asterisk follows results filed as active; ! = not active in a repeat. Only some compounds are listed: those with a hit (about 3.5% of all), similar ones and a draw of the others.
SMILES,GPR151 activ,MITF inh,TEAD-YAP inh,FBW7 act
Cn1ncc2c(N3CCN(Cc4ccc5c(c4)OCO5)CC3)ncnc21,0.6,5.6,2.4,0.8
COc1cc(Nc2nc(Nc3ccc(NC(C)=O)cc3)c3ncn(C4CCCCC4)c3n2)cc(OC)c1OC,1.1,4.7,-6.6,-0.2
CC1C=CCC2C(=O)N(c3ccc([N+](=O)[O-])cc3)C(=O)C12 (centres undefined),1.6,5.4,0.2,-0.3
COc1ccc(NC(=O)c2ccccc2Br)cc1OC,0.7,-4.7,1.5,-0.1
Cc1nc2ccc(NS(=O)(=O)c3ccc(O)c(C(=O)O)c3)cc2s1,0.1,35.0,9.8,0.3
Cc1ccc2nc(-c3ccccc3)cc(C(=O)OCC(=O)c3ccccc3)c2c1,1.7,13.9,8.3,0.1
O=C(Nc1ccc(N2CCOCC2)cc1)c1ccnc(Nc2ccc(N3CCOCC3)cc2)c1,-0.4,9.3,-4.5,-0.1
COc1cccc(C2C(C#N)=C(N)Oc3n[nH]c(-c4ccc5ccccc5c4)c32)c1 (centres undefined),0.6,-2.8,-2.0,-0.6
O=C(CC(=O)c1ccc([N+](=O)[O-])cc1)Nc1ccc2c(c1)OCCO2,-0.2,12.1,4.2,0.0
Cc1ccccc1C(OCCN(C)C)c1ccccc1 (centres undefined),-2.0,-14.2,6.3,1.9*!
O=C(NNC(=S)NCC1CCCO1)c1sc2cccc(F)c2c1Cl (centres undefined),2.7,-3.0,-16.3,0.2
COc1ccc(-n2nc(C(=O)NCC(=O)Nc3ccc(F)c(Cl)c3)c3ccccc3c2=O)cc1OC,0.3,-3.2,-3.2,-0.1
COC(=O)Nc1ccc(S(=O)(=O)O/N=C2/C=CC(=O)C=C2C)cc1,-0.4,8.1,-16.4,-0.1
CC(C(=O)c1ccc(-c2ccccc2)cc1)[n+]1ccccc1 (centres undefined),0.3,-9.8,17.9,-0.2
O=C1CCCC2=C1C(c1cccc(Br)c1)Nc1ccc(C(=O)c3ccccc3)cc1N2 (centres undefined),1.0,7.3,67.8*,0.0
CC(=O)/C(C(N)=NC(=O)c1ccccc1)=C(/C)O,-4.3,7.1,-11.0,0.1
CCN(CC)S(=O)(=O)c1cccc(C(=O)Nc2nc(COc3ccccc3)cs2)c1,1.0,2.3,32.3*,0.3
OCCC1CCCCN1c1ccnc2c(-c3ccc4c(c3)OCO4)cnn12 (centres undefined),-0.3,4.5,42.6*,-0.2
Fc1cc(-c2nc(Nc3cccc(CN4CCOCC4)c3)ncc2F)cc(N2CCOCC2)c1,-2.2,14.5,90.9*,0.9
CCOc1cc(C(=O)Nc2ccccc2C(N)=O)cc(OCC)c1OCC,-0.2,-5.5,36.9*,0.0
O=C1CCC(CCNCCOc2ccc(F)cc2)N1Cc1cccc(-n2cccn2)c1 (centres undefined),2.5,-0.1,2.6,-0.2
COc1ccc(-n2ncc3c(N4CCCCCC4)ncnc32)cc1,-5.0,-6.7,96.8*,0.1
CCC1(C(=O)c2ccccc2)C(c2ccc(OC)c(OC)c2)C1(C(=O)OC)C(=O)OC (centres undefined),0.5,-1.4,4.1,-0.1
CCOc1ccc(Br)cc1C1C2=C(CCCC2=O)N(CC(=O)O)C2=C1C(=O)CCC2,-0.1,-11.7,4.2,1.9*
CCCCN1C(=O)C2C(C(=O)Nc3ccc(Cl)c(Cl)c3)C3C=CC2(O3)C1C(=O)NC1CCCCC1 (centres undefined),-2.0,15.9,3.1,0.1
SMILES,GPR151 activ,MITF inh,TEAD-YAP inh,FBW7 act
COCCN(CCOC)S(=O)(=O)c1ccc(/C(O)=C(\C#N)c2nc3ccccc3n2C)cc1,1.1,-2.2,7.6,-0.4
C/C(CC(=O)Nc1ccc(I)cc1)=N\NC(=O)c1cccc(O)c1,0.5,-1.9,12.3,-0.1
CCOc1ccc2nc(N3CCC(C(=O)O)CC3)sc2c1,0.8,-1.4,58.0*,-0.3
Cc1c(C(=O)C(=O)NCC(C)C)c2ccccc2n1C,0.7,1.1,-1.9,-0.1
Cc1ccc(N2CC(C(=O)Nc3nccs3)CC2=O)cc1Cl (centres undefined),2.3,5.2,61.2*,0.4
CCOc1ccc(N2CC(O)(c3ccccc3)[N+]3=C2SCCC3)cc1 (centres undefined),0.0,-8.3,-7.8,-0.4
CC(=O)c1cccc(NC(=O)Cn2nc(C(F)(F)F)c(Cl)c2C)c1,1.3,17.7,2.2,0.3
Cc1nc(C)n(-c2ccc(Nc3ncc(F)c(-c4cc(F)cc(N5CCN(C)CC5)c4)n3)cc2)n1,-1.5,-2.6,63.6*,-0.2
Oc1c(CN2CCN(c3cccc(Cl)c3)CC2)cc(COCc2ccccc2)c2cccnc12,-0.2,9.3,12.8,-0.9
COc1ccccc1NC(=O)CSc1nnc(-c2ccccn2)n1-c1ccccc1OC,1.8,15.1,42.2*,0.0
COc1cc(C(=O)/C=C/c2ccc(OCC(N)=O)cc2)cc(OC)c1OC,0.3,13.9,-0.8,2.0*
CC1(C)Cc2ccccc2C(C)(C(=O)NN)N1 (centres undefined),2.3,16.1,6.3,0.1
c1cncc(-c2csc(Nc3ccnc(Nc4ccc(N5CCOCC5)cc4)c3)n2)c1,1.8,-2.6,33.1*,-0.3
CSc1ccccc1C(=O)Nc1nc2nc(C)cc(C)c2s1,-0.1,2.8,-12.2,8.8*
O=C1c2cccc3cccc(c23)C(=O)N1CCN1CCCCC1,-0.1,7.0,67.6*,0.0
O=C(O)c1ccc(NCCSCc2ccccc2)c([N+](=O)[O-])c1,0.4,-4.8,35.2*,0.0
COc1cccc(-c2nc(C(N)=O)c3[nH]c(=O)n(-c4cccc(C)c4)c3n2)c1,-0.8,-4.2,7.1,0.0
CCOc1cc(C(=O)NCc2ccccc2OC)cc(OCC)c1OCC,-0.4,-6.1,1.2,0.0
Cc1ccc(CN(Cc2ccco2)C(=S)NCC(=O)NCc2ccc3c(c2)OCO3)cc1,1.2,6.0,6.8,-0.2
COc1ccc(CNc2nc(Nc3ccc(N4CCOCC4)cc3)nc3cc(OC)c(OC)cc23)cc1,-0.1,7.5,-7.6,-0.1
COCCNc1ccc2ncc(-c3cccc(CO)c3)n2n1,0.2,-16.7,32.6*,0.0
CCCOc1ccc(C2=[N+]([O-])C3(CCCCC3=O)N(O)C2(C)C)cc1 (centres undefined),0.7,-2.2,54.9*,0.3
COc1cc(CNc2nccn3c(-c4ccc5ccccc5c4)cnc23)cc(OC)c1OC,-0.7,7.0,-8.6,2.0*
COc1ccc(-c2nc(NCCO)c3ncn(-c4ccccc4)c3n2)cn1,-0.6,7.1,72.8*,0.0
O=C(N/C(=C/c1ccccc1O)C(=O)N1CCCCC1)c1ccccc1,-6.2,-12.4,74.0*,0.9
SMILES,GPR151 activ,MITF inh,TEAD-YAP inh,FBW7 act
COc1ccccc1-n1c(SCC(=O)NCc2cccs2)nnc1-c1cccnc1,-0.5,-1.1,4.5,3.3*
Cc1ccc2nc(-c3ccc([N+](=O)[O-])cc3)cn2c1,-2.5,-4.0,-33.9,-0.2
Cc1ccc2c(C)nc(Nc3nc(C)c(C)c(=O)[nH]3)nc2c1,-0.6,28.1,44.5*,0.1
COC(=O)CSc1nc(N)c(C#N)c(-c2ccco2)c1C#N,1.4,-11.4,-0.5,-0.1
Nc1c(C(=O)Nc2ccc(Br)cc2)nnn1Cc1cccc(Cl)c1,0.2,16.6,6.1,0.2
Fc1cc(-c2ccnc(Nc3cccc(CN4CCOCC4)c3)n2)cc(N2CCOCC2)c1,-1.2,3.3,53.0*,-0.2
